Measurements reported in PubChem BioAssay (Tox21).
Results filed as inconclusive are left out. The source made the active and inactive calls. Unless noted, the call rests on the fitted dose curve; in most records, active means well fitted curve in the direction sought with a large enough effect in the repeat runs; inconclusive means weak or mixed curves; inactive means no such curve, though single readings can be large; an effect the other way counts as inactive or inconclusive.

Columns and labels:
[1] = qHTS assay to test for compound auto fluorescence at 590 nm (red) in HepG2 cells (AID 720674)
Procedure, shortened: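 Compound auto-fluorescence is scored relative to Rose Bengal sodium, measured at 540/590 nm in live HepG2 cultures after 1 hr compound contact (37 C, 5% CO2).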

[2] = qHTS assay to test for compound auto fluorescence at 535 nm (green) in HepG2 cells (AID 720675)
[3] = qHTS assay to test for compound auto fluorescence at 460 nm (blue) in HEK293 cells (AID 720678)
Procedure, shortened: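 Blue-channel (Ex/Em 405/460 nm) intensity measured in HEK293 cultures after overnight compound exposure at 37C; signal expressed relative to triamterene. Cells plated 2,000 per well in 10% dialyzed FBS medium and allowed 4-5 hr to attach.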

[4] = qHTS assay to test for compound auto fluorescence at 590 nm (red) in HEK293 cells (AID 720679)
Procedure, shortened: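 Red-channel autofluorescence (Ex/Em 540/590 nm; Rose Bengal sodium reference) was measured after overnight 37C, 5% CO2 exposure of attached HEK293 cells, 2,000 per well in medium with 10% dialyzed FBS.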

[5] = qHTS assay to test for compound auto fluorescence at 535 nm (green) in HEK293 cells (AID 720680)
[6] = qHTS assay to test for compound auto fluorescence at 460 nm (blue) in HEK293 cell free culture (AID 720681)
Procedure, shortened: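 Test compounds were pinned into cell-free culture medium (DMEM with 10% FBS) and fluorescence was read directly at Ex/Em 405/460 nm. Signals were expressed as fluorescence equivalents of triamterene, with DMSO vehicle as control.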

[7] = qHTS assay to test for compound auto fluorescence at 535 nm (green) in HEK293 cell free culture (AID 720682)
Procedure, shortened: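 Read-out: 485/535 nm fluorescence intensity, calibrated against fluorescein. Medium only (DMEM + 10% FBS, no cells); test compound or DMSO vehicle added by pintool before plate reading.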

[8] = qHTS assay to test for compound auto fluorescence at 590 nm (red) in HEK293 cell free culture (AID 720683)
Procedure, shortened: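 Tox21 10K library compounds were pinned into cell-free DMEM with 10% FBS and fluorescence was read at excitation 540 nm. Activity is expressed as Rose Bengal sodium equivalency.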

[9] = qHTS assay to test for compound auto fluorescence at 590 nm (red) in HepG2 cell free culture (AID 720684)
Procedure, shortened: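 Readout: intrinsic compound fluorescence at 590 nm emission after 540 nm excitation, scaled to Rose Bengal sodium. Matrix was cell-free MEM with 10% FBS; DMSO vehicle wells served as control.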

[10] = qHTS assay to test for compound auto fluorescence at 460 nm (blue) in HepG2 cell free culture (AID 720685)
Procedure, shortened: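 Cell-free plates of MEM plus 10% FBS received 23 nL compound or DMSO vehicle; blue-channel (405/460 nm) intensity scored against triamterene as reference fluorophore.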

[11] = qHTS assay to test for compound auto fluorescence at 535 nm (green) in HepG2 cell free culture (AID 720686)
[12] = qHTS assay to test for compound auto fluorescence at 460 nm (blue) in HepG2 cells (AID 720687)
Procedure, shortened: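 Cells (2,000/well in MEM with 10% FBS) attached overnight at 37 C, then were exposed to compound or DMSO for 1 hr at 37 C, 5% CO2. Fluorescence read at Ex/Em 405/460 nm, expressed as triamterene-equivalent signal.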

[13] = qHTS assay to identify small molecule antagonists of the thyroid receptor (TR) signaling pathway (AID 743065); further: series mostly up to about 70 µM; nearly all actives have a fitted effect of over 55% in size
Procedure, shortened: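 GH3.TRE-Luc rat pituitary cells carrying two TR response elements driving luciferase were plated for 4 h, given compound plus 1 nM T3 (final), and incubated 23.5 h at 37 C. ONE-Glo luminescence measured reporter inhibition; CellTiter-Fluor fluorescence tracked cytotoxicity.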

[14] = target: Aromatase (Homo sapiens) (UniProt P11511); test: qHTS assay to identify aromatase inhibitors (AID 743083); further: series mostly up to about 70 µM; nearly all actives have a fitted effect of over 55% in size
[15] = target: Aryl hydrocarbon receptor (Homo sapiens) (UniProt P35869); test: qHTS assay to identify small molecule that activate the aryl hydrocarbon receptor (AhR) signaling pathway (AID 743085);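 further: HG2L7.5c1 human HepG2 liver cells with stably integrated DRE-driven firefly reporter; series mostly up to about 70 µM; nearly all actives have a fitted effect of over 15% in size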
Procedure, shortened: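 HepG2 cells (HG2L7.5c1) stably carrying a firefly luciferase reporter driven by 20 dioxin responsive elements were exposed to compound for 24 h at 37C after a 5 h settling period; luminescence rise (ONE-Glo) indicated activation.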

[16] = target: Luciferin 4-monooxygenase (Photinus pyralis) (UniProt P08659); test: qHTS assay to identify small molecule inhibitors of firefly luciferase (AID 1224835); further: series mostly up to about 120 µM; nearly all actives have a fitted effect of over 25% in size
Procedure, shortened: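 Quantitative HTS format; KM concentrations of both substrates. Purified P. pyralis FLuc activity quantified from luminescence images.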

[17] = qHTS RealTime-Glo MT Cell Viability Assay in HEK293 cells - 0 hour (AID 1224880); further: top concentration of the series differs between compounds; nearly all actives have a fitted effect of over 45% in size
Procedure, shortened: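 Measured as luminescence from the same continuously cultured HEK293 wells at successive time points (0, 8, 16, 24, 32, 40 h) after compound addition. Reagent present from seeding; dosing at 5 h; incubation 37 C.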

[18] = qHTS assay to identify small molecule agonists of the sonic hedgehog signaling (Shh) pathway (AID 1259368; calls by dose curve;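 further: NIH/3T3-derived 3T3Gli1-Luc cells carrying a stable Gli1-driven firefly luciferase reporter; series mostly up to about 92 µM; nearly all actives have a fitted effect of over 15% in size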)
Procedure, shortened: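 Stable NIH/3T3 Gli1-Luc reporter clone; 24 hr cpd exposure after a 4 hr settling period; luminescence endpoint.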

[19] = qHTS assay to identify small molecule antagonists of the progesterone receptor (PR) signaling pathway - cell viability counter screen (AID 1346798); further: series mostly up to about 92 µM; nearly all actives have a fitted effect of over 50% in size
Procedure, shortened: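 PR-UAS-bla HEK293T cells in medium with 2% charcoal-stripped FBS were treated with compounds plus R5020 for 16 hr at 37C. Cell viability was then read by CellTiter-Glo luminescence after 30 min at room temperature in the same wells.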

[20] = target: Thyrotropin-releasing hormone receptor (Homo sapiens) (UniProt P34981); test: qHTS assay to identify small molecule antagonists of the thyrotropin-releasing hormone receptor (TRHR) signaling pathway (AID 1346877; active means well fitted inhibition curve with a large enough effect in the repeat runs, not every such curve was filed as active; further: series mostly up to about 51 µM)
Procedure, shortened: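 Human TRHR in HEK293 cells; inhibition of the intracellular calcium rise triggered by 1 nM TRH was followed by fluorescence over 3 min. Compounds were run at 15 concentrations, three replicates each.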

[21] = target: Thyrotropin-releasing hormone receptor (Homo sapiens) (UniProt P34981); test: qHTS assay to identify small molecule agonists of the thyrotropin-releasing hormone receptor (TRHR) signaling pathway (AID 1346891; calls by dose curve; further: series mostly up to about 58 µM)
Procedure, shortened: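 TRHR-expressing HEK293 cells were plated 18 h at 37 °C/5% CO2, loaded with calcium dye 2 h at 37 °C, then given compound in DMSO; fluorescence was read kinetically for 3 min at 1 s intervals.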

[22] = Caspase-3/7 induction in HepG2 cells by small molecules, qHTS assay (AID 1346978); further: nearly all actives have a fitted effect of over 15% in size
Procedure, shortened: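 Wild-type HepG2 cells (2,000/well) were settled 5 h at 37 C, 5% CO2, then exposed to compounds in DMSO for 17 h. Caspase-3/7 activity was read by luminescence 30 min after adding Caspase-Glo 3/7 reagent at room temperature.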

[23] = Caspase-3/7 induction in CHO-K1 cells by small molecules, qHTS assay (AID 1346980); further: nearly all actives have a fitted effect of over 15% in size
Procedure, shortened: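 Wild-type cells were seeded at 1,500 per well and settled 5 hr at 37 C, 5% CO2, then exposed to DMSO-dissolved compounds for 17 hr. Caspase-Glo 3/7 reagent was added, and luminescence was read after 30min at room temperature.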

[24] = qHTS assay to identify small molecule antagonists of the estrogen related receptor (ERR) signaling pathway (AID 1224819; further: nearly all actives have a fitted effect of over 50% in size; further: potency means the concentration at half of the fitted maximal effect)
Procedure, shortened: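 ERR reporter cells were plated at 2,000 cells/well and left 6 h at 37 C/5% CO2 before pin-tool transfer of compounds in DMSO. After 18 h at 37 C, One-Glo was added and luminescence was read 30 min later at room temperature.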

[25] = tested on: estrogen-related receptor alpha (ERRalpha) with PGC-1alpha coactivator, human; test: qHTS assay to identify small molecule antagonists of the estrogen related receptor signaling pathway with the pleiotropic PPARgamma coactivator (PGC) (AID 1224821; calls by dose curve;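 further: series mostly up to about 46 µM; lower luminescence signal means antagonism of PGC/ERR signalling; nearly all actives have a fitted effect of over 50% in size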)
Procedure, shortened: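 A PGC/ERR cell line supplied by NTP is seeded, allowed 6 h at 37 C, and treated with test compounds in DMSO for 18 h. Signal is then measured as luciferase luminescence using One-Glo.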

[26] = qHTS assay to identify small molecule antagonists of the estrogen related receptor signaling pathway with the pleiotropic PPARgamma coactivator (PGC) cell viability counter screen (AID 1224822; further: potency means the concentration at half of the fitted maximal effect;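 further: viability read after 17.5 h compound exposure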)
Procedure, shortened: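 Viable cell signal (CellTiter-Fluor, 30 min, 37 C/5% CO2) was measured in PGC/ERR cells after a 17.5 h compound incubation.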

[27] = qHTS assay to identify small molecule agonists of the estrogen related receptor signaling pathway with the pleiotropic PPARgamma coactivator (PGC) (AID 1224823)
Procedure, shortened: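 Compounds dissolved in DMSO are added by pin tool to PGC/ERR cells that have settled for 6 h, and incubation continues 18 h at 37 C. Reporter output is measured as One-Glo luminescence.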

Measured: Potency

Thyrotropin-releasing hormone receptor (Homo sapiens), sequence (P34981 whole entry, looked up): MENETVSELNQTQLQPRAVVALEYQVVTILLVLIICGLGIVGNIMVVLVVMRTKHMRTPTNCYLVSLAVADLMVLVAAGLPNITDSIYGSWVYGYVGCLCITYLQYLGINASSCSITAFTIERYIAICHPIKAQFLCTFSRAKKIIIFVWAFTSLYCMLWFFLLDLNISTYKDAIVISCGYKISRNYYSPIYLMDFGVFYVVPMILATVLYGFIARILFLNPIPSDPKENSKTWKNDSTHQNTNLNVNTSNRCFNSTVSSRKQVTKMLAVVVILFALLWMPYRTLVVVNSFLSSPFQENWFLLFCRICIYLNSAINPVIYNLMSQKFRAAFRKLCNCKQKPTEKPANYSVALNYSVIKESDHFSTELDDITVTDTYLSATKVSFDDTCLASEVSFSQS
Aryl hydrocarbon receptor (Homo sapiens), sequence (P35869 whole entry, looked up): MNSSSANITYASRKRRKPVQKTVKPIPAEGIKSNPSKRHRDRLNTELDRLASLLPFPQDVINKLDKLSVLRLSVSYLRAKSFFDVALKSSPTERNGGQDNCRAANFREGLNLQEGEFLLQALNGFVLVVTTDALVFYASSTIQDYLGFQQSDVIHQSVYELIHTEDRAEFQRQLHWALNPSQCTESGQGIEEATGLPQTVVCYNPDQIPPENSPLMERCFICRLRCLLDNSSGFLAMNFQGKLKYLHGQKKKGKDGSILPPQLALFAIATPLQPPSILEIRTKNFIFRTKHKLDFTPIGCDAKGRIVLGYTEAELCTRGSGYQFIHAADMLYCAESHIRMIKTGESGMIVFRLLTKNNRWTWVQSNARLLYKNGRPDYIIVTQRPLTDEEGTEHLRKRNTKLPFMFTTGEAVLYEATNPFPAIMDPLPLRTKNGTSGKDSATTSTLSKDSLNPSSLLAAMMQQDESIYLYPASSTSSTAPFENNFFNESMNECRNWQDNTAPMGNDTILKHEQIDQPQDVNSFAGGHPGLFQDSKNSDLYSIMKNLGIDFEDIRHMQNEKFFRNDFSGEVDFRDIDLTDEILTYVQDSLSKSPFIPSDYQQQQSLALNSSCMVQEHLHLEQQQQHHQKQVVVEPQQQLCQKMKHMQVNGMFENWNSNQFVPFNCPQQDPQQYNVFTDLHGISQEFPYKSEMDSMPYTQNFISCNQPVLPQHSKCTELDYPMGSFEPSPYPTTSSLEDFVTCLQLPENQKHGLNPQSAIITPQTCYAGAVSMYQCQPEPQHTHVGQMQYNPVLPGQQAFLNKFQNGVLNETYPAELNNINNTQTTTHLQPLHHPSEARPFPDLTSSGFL
Luciferin 4-monooxygenase (Photinus pyralis), sequence (P08659 whole entry, looked up): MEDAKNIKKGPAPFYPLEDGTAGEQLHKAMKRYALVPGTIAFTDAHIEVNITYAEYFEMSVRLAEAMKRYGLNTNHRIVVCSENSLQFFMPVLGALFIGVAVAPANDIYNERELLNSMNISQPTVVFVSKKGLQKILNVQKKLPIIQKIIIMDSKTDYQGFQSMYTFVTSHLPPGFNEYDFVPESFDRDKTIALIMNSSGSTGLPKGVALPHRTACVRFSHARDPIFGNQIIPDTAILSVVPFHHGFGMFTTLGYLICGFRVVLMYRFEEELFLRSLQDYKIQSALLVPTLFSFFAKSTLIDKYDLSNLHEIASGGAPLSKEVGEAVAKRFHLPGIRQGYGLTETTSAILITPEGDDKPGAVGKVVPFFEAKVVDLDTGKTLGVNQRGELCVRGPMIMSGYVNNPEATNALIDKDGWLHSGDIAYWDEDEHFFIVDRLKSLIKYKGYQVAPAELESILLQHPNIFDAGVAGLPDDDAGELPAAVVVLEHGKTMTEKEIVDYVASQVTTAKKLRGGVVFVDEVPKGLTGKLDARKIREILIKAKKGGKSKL
Aromatase (Homo sapiens), sequence (P11511 whole entry, looked up): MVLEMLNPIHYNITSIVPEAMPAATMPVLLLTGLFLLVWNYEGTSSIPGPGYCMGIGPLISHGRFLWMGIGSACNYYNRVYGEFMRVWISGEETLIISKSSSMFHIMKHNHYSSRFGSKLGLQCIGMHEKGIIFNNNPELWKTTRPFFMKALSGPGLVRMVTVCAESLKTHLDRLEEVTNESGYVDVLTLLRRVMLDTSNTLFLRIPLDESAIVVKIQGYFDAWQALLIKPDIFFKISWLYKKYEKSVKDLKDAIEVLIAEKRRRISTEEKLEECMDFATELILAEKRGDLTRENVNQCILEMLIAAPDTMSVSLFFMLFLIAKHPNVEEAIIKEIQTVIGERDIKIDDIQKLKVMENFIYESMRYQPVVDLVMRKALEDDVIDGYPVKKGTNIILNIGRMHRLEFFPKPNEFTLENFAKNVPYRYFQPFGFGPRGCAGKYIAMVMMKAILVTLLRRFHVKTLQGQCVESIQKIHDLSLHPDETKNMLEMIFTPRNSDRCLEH

O=[N+]([O-])c1ccccc1Cl
not listed: [24] | [25] | [26] | [27]
inactive: all other assays above

O=C(N[C@H]1CN2CCC1CC2)c1ccc(Cl)cc1
inactive: [24] | [25] | [26] | [27]

NC(CCCCCP(=O)(O)O)C(=O)O (configuration not stated)
inactive: [24] | [27]

CC(=O)c1c(O)c(C)c(O)c(Cc2c(O)c3c(c(C(=O)/C=C/c4ccccc4)c2O)OC(C)(C)C=C3)c1O
inactive: [27]
active: [24] 10.6 µM | [26] 3.48 µM
